The values that follow come from PubChem BioAssay (NCI).

Each structure is given as a SMILES string. “And” between values parts separate entries of the source, which are not always exact repeats. Equal entries are not always repeated. This is part of a sample that, as a whole, favours compounds with a hit. Of some 83,000 tested, about 20% had one in any assay.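 How to read the values: 0–100, growth inhibition (40 = 60% inhibited); 0, no net growth; -100 to 0, cell death (-40 = 40% of starting cells died; -100 = all dead).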 The source made the active and inactive calls. How the source made its calls: active means growth percent below 10; inactive means the rest.

This assay concerns MDA-MB-468 breast. Nature of the assay: NCI-60 one-dose screen, 48 h (100 = growth as untreated, 0 = no growth, -100 = all killed). Particulars: 10 µM unless noted.
For the compound `CC(C)(C)CC1(C)NC(=O)NC1=O` (stereo not given), the growth is 96.1% (inactive). The value for `O=C1c2ccccc2OC=C(c2ccccc2)N1CCCCNc1ccc(S(=O)(=O)Nc2ncccn2)cc1` was 103% (inactive); that for `C[C@@H]1O[C@@H](O[C@@H]2C[C@H](c3ccc4c(c3O)C(=O)C3=C(C4=O)[C@@]4(O)C(=O)C[C@](C)(O)C[C@@]4(O)C=C3)O[C@H](C)[C@H]2O)CC[C@@H]1O[C@H]1C[C@@H](O)[C@H](O)[C@@H](C)O1` was 106% (inactive); that for `O=c1nc2sc3nc4ccccc4cc3cc-2s1` was 124% (inactive). The value for `O=C(N/N=C/c1ccc(Cl)s1)c1[nH]c2ccc(Br)cc2c1-c1ccccc1` was 2.96% (active). In the case of `COc1ccc2c(c1)OC1=C(C(=O)OC1)C2c1cc(OC)c(OC)c(OC)c1` (stereo not given), the growth is -5.94% (active).

With `Cc1cccc(Cl)c1NC(=O)c1cnc(Nc2cc(N3CCOCC3)cc(N3CCOCC3)c2)s1`, the growth is -8.47% (active).

Consider `CCN1C(=O)N(CC)C2Nn3c(s/c(=C\c4ccc(OC)cc4)c3=O)=NC21` (stereo not given), for which the growth was 14.1% (inactive). The value for `C=CC1=NC(C)(C)CC(C)O1` (stereo not given) was 109% (inactive); that for `CCOC(=O)c1c(C)nc2ccccc2c1/C=C/c1ccc(F)cc1` was -2.47% (active). The value for `CNc1ccc(Br)cc1-c1n[nH]c(=O)[nH]c1=O` was 120% (inactive).

`NS(=O)(=O)c1ccc(NC2=C(Cl)C(=O)c3ccccc3C2=O)cc1`: the growth is -67% (active).

Regarding `COc1cc(CNC(=O)/C=C/C=C/c2ccc3c(c2)OCO3)ccc1OCc1cn(-c2ccc(C)c(C)c2)nn1`, the growth is 65.2% (inactive). With `O=C(Nc1ccccc1-c1nc2ccccc2c(=O)[nH]1)c1cc2ccccc2[nH]1`, the growth is 86.9% (inactive). With `NC(=N\N=C/c1cccc([N+](=O)[O-])c1)/C(N)=N\N=C/c1cccc([N+](=O)[O-])c1`, the growth is 64.9% (inactive).

For the compound `COc1ccc(CCN2CCC(Nc3nc4ccccc4n3Cc3ccc(F)cc3)CC2)cc1`, the growth is -84.1% (active). To `C[C@@H]1C[C@H]2C(=O)O[C@@H](C)C(NC(=O)[C@H](Cc3cc(F)cc(F)c3)NC(=O)Nc3ccc(Cl)cc3F)C(=O)N3CCC[C@H]3C(=O)N3CCCC[C@H]3C(=O)N[C@@H](CO)C(=O)N2C1` (stereo not given in full) belongs -10.4% (active); to `COc1cccc(/C=C/C(=O)c2c(C)nc3ccccc3c2/C=C/c2ccc(C)cc2)c1OC`, 58.3% (inactive); to `COc1ccccc1-n1cc(C#N)c(N)c1C(=O)c1ccc(C)cc1`, 46.2% (inactive).

With `CCCCCOc1ccc(/C=N/Nc2cc(C)nc3ccc(Cl)cc23)cc1`, the growth is -29% (active). As to `O=c1scc(-c2ccc(C(F)(F)F)cc2)s1`, the growth was 72.5% (inactive). The value for `O=C(CN1CCN(c2cc(=O)n(-c3ccccc3)c3ccccc23)CC1)Nc1cccc(C(F)(F)F)c1` was 4.55% (active); that for `CCN(CC)CCNc1cc(-c2cccc(OC(F)(F)F)c2)nc2ccc(N3CCCC3)cc12` was 28.6% (inactive) and -38.3% (active) and 0.911% (active). The value for `CCCCCCCC(=O)OCC/C=C/C1OC1C1OC(=O)/C=C\C=C\C(=O)N(C(C)=O)C(=O)/C=C(/C)CCC2OC2C1OC(=O)NC(C)=O` (stereo not given) was -3.75% (active); that for `COc1ccc(/C=N\NC(=O)c2ccc3nc(-c4ccc(Cl)cc4)[nH]c3c2)cc1` was 24.2% (inactive).

On to `COc1nc2c(cc1S(=O)(=O)c1ccccc1)CCc1c-2cnn1-c1ccccc1Cl`, for which the growth was 40.4% (inactive). With `O=C(Cc1ccc(/C=C/C(=O)c2ncc[nH]2)cc1)Nc1ccc(Br)cc1`, the growth was 19.6% (inactive). To `N#Cc1ccc(N2Cc3cc(Cl)ccc3OC3=C2C(=O)N(Cc2ccc(F)cc2)C3=O)cc1` belongs -68.2% (active); to `O=C(NCCNc1cc(-c2cn(-c3ccccc3)nc2-c2cccc(O)c2)ccn1)Nc1ccc(Cl)c(C(F)(F)F)c1`, 17.5% (inactive). To `N/C(=N\N=C\c1cc2ccccc2s1)N/N=C/c1cc2ccccc2s1` belongs 122% (inactive); to `O=C1CSC(c2ccccc2Cl)N1c1nnc(-c2ccncc2)o1` (stereo not given), 98.4% (inactive); to `CCCC(=O)NC(c1cccnc1)c1cc(Cl)c2cccnc2c1O` (stereo not given), 30.2% (inactive). To `COC(=O)C(C)NC1=C(Cl)C(=O)C(NC(C)C(=O)OC)=C(Cl)C1=O` (stereo not given) belongs 63.6% (inactive); to `CCOC(=O)C(C(C)=O)c1nc2sc3cc(Cl)c(Cl)cc3n2c(=O)c1C#N` (stereo not given), 89.5% (inactive). For `O=C(c1ccc(Cl)cc1)C1[C@H](c2ccc(Cl)cc2)[C@@H](c2ccccc2)NC12C(=O)Nc1ccc(Br)cc12` (stereo not given in full), the growth was 45.8% (inactive). The value for `COc1ccc(/C=C/c2nc(Nc3ccc(S(=O)(=O)NC(C)=O)cc3)c3ccccc3n2)cc1` was 53.2% (inactive); that for `O=S(=O)(Nc1ccc2ccccc2c1)N1CCCCC1` was 12.8% (inactive). The value for `O=C(c1ccccc1)C(CN1CCCCC1)c1ccccc1` (stereo not given) was -29.1% (active). Take `CCCCCCCCCCCC1=NCCCN1CCCC`: the growth was 101% (inactive). To `COc1cc(OC)c(/C=C/c2c3ccccc3cc[n+]2C)c(OC)c1` belongs -26.5% (active).
